A selection: hits, their analogues and other compounds. The true share with any hit is near 6.9%.
JMJD2A Tudor: inhibitors of human JMJD2A Tudor domain | O75164 | AlphaScreen JMJD2A-Tudor / H3K4me3 peptide binding | Potency, µM (highest dose often 114 µM), inactives show at the highest dose activity change, negative = inhibition, hits mostly inhibitors | actives 4.4% (n = 390,000) | AID 504339; also: % is scaled to controls: 0 for no effect and ±100 for the full control effect; nearly all actives have a fitted effect of over 50% in size
BAZ2B inh: inhibitors of human BAZ2B bromodomain; Potency, µM (titrated, usually from 114 µM), without a hit: at the top dose activity change, negative = inhibition, usual class: inhibitors; AID 504333; Q9UIF8; actives 4.4% (n = 360,000); AlphaScreen BAZ2B-H3K14Ac peptide displacement; also: % is scaled to controls: 0 for no effect and ±100 for the full control effect; nearly all actives have a fitted effect of over 60% in size
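AlphaScreen displacement of biotin-H3(5-23)K14Ac peptide (50 nM final) from BAZ2B (50 nM final) in PBS pH 7.4, 0.01% Tween-20; complex preformed 30 min RT, then compounds (top 110 uM) 30 min RT, beads 20 min dark.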
PLK1 PBD block: PLK1 (human) polo-box domain binding inhibition | AID 720504 | Plk1 PBD binding of FITC phosphopeptide, fluorescence polarization | P53350 | actives 2.8% (n = 360,000) | Potency, µM, for inactives: max response, negative = inhibition, usual class: inhibitors; also: series mostly up to about 57 µM; % is scaled to controls: 0 for no effect and ±100 for the full control effect; nearly all actives have a fitted effect of over 65% in size
VDR inhibitor: blocks the human vitamin D receptor; P11473; actives 0.93% (n = 400,000); VDR-SRC2-3 peptide fluorescence polarization, 2 h; Potency, µM, for inactives: max response, negative = inhibition, hits mostly inhibitors; also: % is scaled to controls: 0 for no effect and ±100 for the full control effect
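Measured by FP: displacement of SRC2-3 coactivator peptide from VDR by library compounds, following a two-hour ambient incubation.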
L3MBTL1 block: blocks human L3MBTL1 | Q9Y468 | AlphaScreen L3MBTL1–H3K9me1 peptide binding | Potency, µM (doses to about 57.1 µM), for the others: at the highest dose activity, negative = inhibition, most hits filed as inhibitors | actives 0.66% (n = 230,000) | AID 485360; also: % is scaled to controls: 0 for no effect and ±100 for the full control effect; nearly all actives have a fitted effect of over 60% in size
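Displacement of a biotinylated histone H3(1-15) peptide monomethylated at Lys9 (75 nM) from L3MBTL1 (50 nM) was measured by AlphaScreen after a 30 min room-temperature compound incubation; cefsulodin titration served as intraplate control.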
HP1b chromo inh: HP1-beta chromodomain-methylated histone interaction inhibition | P83916 | AlphaScreen HP1-beta / biotin-H3K9me3 peptide binding | Potency, µM (titrated, usually from 114 µM), without a hit: at the highest dose activity change, negative = inhibition, hits mostly inhibitors | actives 0.56% (n = 390,000) | AID 540317; also: nearly all actives have a fitted effect of over 70% in size
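Compound inhibition of the preformed complex between 50 nM HP1-beta and 50 nM biotinylated H3K9me3 peptide was read by AlphaScreen. Buffer was PBS pH 7.4 with 0.01% Tween-20. Incubations ran 30 min at room temperature, with 10 ug/mL donor/acceptor beads.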
* = called active by the depositor; ? = inconclusive; . = no result shown; [ ] = dose if it differs, or a comment. Calls follow the shape of the dose curve; as a rule, active = well fitted curve in the direction sought with a large enough effect; inconclusive = small, poorly fitted or top-dose-only effect, or another doubt; inactive = no such curve, though single readings can be large; an effect the other way counts as inactive or inconclusive. Potency is read from the fitted curve at half-maximal effect.

SMILES | JMJD2A Tudor | BAZ2B inh | PLK1 PBD block | VDR inhibitor | L3MBTL1 block | HP1b chromo inh
CCCCCCCCCCCCCCCCC(C(=O)O)C(O)(CC(=O)O)C(=O)O (centres undefined) | . | . | . | 10µM* | . | .
COc1ccc(OC)c(C(=O)C(=O)c2cc(OC)ccc2OC)c1 | -31% | . | -6% | 4% | . | -6%
COc1ccc(N(CC(=O)NCc2ccccc2Cl)S(=O)(=O)c2c(C)[nH]c(=O)[nH]c2=O)cc1 | -3% | -5% | . | -25% | . | 33%
O=C(N/N=C/c1sc(=O)n(Cc2ccc(Br)cc2)c1Cl)c1ccco1 | ? | 89µM* | -7% | 10% | . | 13%
COc1ccc(N2C3=C(C(=O)CC(C)(C)C3)C(c3ccccc3OC)C3=C2CC(C)(C)CC3=O)cc1 | -3% | -3% | -1% | -13% | 23% | 67%
CN(C(=O)c1cccnc1)c1nnc(-c2ccccn2)s1 | -14% | 56µM* | 3% | 9% | . | 19%
Cc1ccc(S(=O)(=O)N/N=C\c2ccc(C)o2)cc1 | ? | 50µM* | -17% | -9% | ? | 5%
Cc1ccc(C)c(S(=O)(=O)ON2C(=O)c3ccccc3C2=O)c1 | ? | -6% | 2.7µM* | 20µM* | 15% | 32µM*
Cc1ccc(NC(=O)NCCOCCn2c(=O)oc3ccccc32)cc1F | -14% | -7% | . | 8% | . | 39%
O=C1C=CC(=O)N1N(c1ccccc1)c1ccccc1 | 18µM* | 32µM* | 4.7µM* | 13µM* | 0% | ?
O=C(/C=C/c1ccc(O)cc1)c1ccc(NC2=C(N3CCCCC3)C(=O)c3ccccc3C2=O)cc1 | 20µM* | ? | -24% | ? | ? | -68%
COc1cccc(-c2nc(CC(=O)O)cs2)c1OC | 5%[57.1 µM] | -8% | -10% | 12% | . | 32%
O=C(O)/C=C\c1ccc(Cn2ccnc2)cc1 | . | . | . | 2% | . | .
CC(=O)c1c(C)[nH]c(C(=O)OCC(=O)NC(C)c2ccccc2)c1C (centres undefined) | . | . | -9% | . | . | .
Cc1ccc(C(=O)N2CCN(c3nc4ccccc4n3C)CC2)cc1 | -12% | 0% | -2% | 19% | . | 22%
CCCCn1c(C)csc1=Nc1cccnc1 | -33% | ? | -12% | 13% | -12% | -15%
Cc1cccc(Nc2nc(NCc3ccco3)c3ccccc3n2)c1 | ? | ? | 10% | -4% | -3% | -10%
COc1ccc(-c2cnc(SCC(=O)Nc3nc(C(C)(C)C)cs3)n2Cc2ccco2)cc1 | ? | ? | 4% | -2% | -4%[11.4 µM] | ?
O=C(Nc1cccc(C(=O)OCc2cc(=O)n3c4c(sc3n2)CCCC4)c1)c1cccc(F)c1 | 6% | -10% | . | 10% | . | 28%
COc1cc(/C=C2/CC/C(=C/c3ccc(O)c(OC)c3)C2=O)ccc1O | -19%[11.4 µM] | ? | ? | -9% | -14% | -7%
S=c1[nH]nc(-c2ccncc2)n1/N=C/c1ccccc1 | 7.9µM* | -7% | -11% | 13% | 1% | 11%
COc1ccccc1OC(=O)c1cc2ccccc2oc1=O | -18% | 5% | -8% | 4% | -3% | 34%
N#CN1CCC(NC(=O)c2ccc(C(F)(F)F)cc2)CC1 | -12% | . | . | . | . | .
CC1=C(C(=O)Nc2ccccc2)C(c2ccc(Cl)cc2)n2c(s/c(=C/c3cccc(OCC(=O)O)c3)c2=O)=N1 (centres undefined) | ? | 56µM* | ? | ? | ? | ?
COc1ccc(-n2ccnc(NCCc3ccccc3)c2=O)cc1OC | -31% | -33% | . | 0% | . | -17%
SMILES | JMJD2A Tudor | BAZ2B inh | PLK1 PBD block | VDR inhibitor | L3MBTL1 block | HP1b chromo inh
CC(=O)Nc1cccc(S(=O)(=O)Nc2ccc(C)c(C)c2)c1 | -16% | . | . | . | . | .
CCCCN=C1NN=C(c2ccc(C)c(C)c2)CS1 | -21%[11.4 µM] | -36% | 11µM* | ? | . | ?
CC(=O)N1CCCc2cc(S(=O)(=O)N3CCN(c4ccc(F)cc4)CC3)ccc21 | -28% | 13% | . | -3% | . | 13%[57 µM]
CC(C)n1c(-c2ccco2)csc1=Nc1cccnc1 | 56µM* | 28µM* | -9% | ? | -22% | ?
COc1cccc(/C=N/NC(=O)C(C)Cn2cnc3ccccc32)c1 (centres undefined) | -6% | -5% | 1% | 2% | 0% | 30%
O=C(CN1CCC(n2nnc3cc(F)ccc32)CC1)NCc1ccco1 | -23% | 79µM* | -10% | -5% | -19% | 12%
CCc1ccccc1NC(=O)CCn1cccn1 | -7% | -2% | . | 0% | . | 62%
O=C(Nc1ccc(NC(=O)c2ccccc2)c2ccccc12)c1ccccc1 | . | . | -7% | . | . | .
O=S(=O)(NCc1cccnc1)c1ccccc1 | -9% | 2% | 0% | -12% | . | 17%
CSc1nc2c(c(=O)[nH]1)C(c1ccccc1)C1=C(CC(C)(C)CC1=O)N2 (centres undefined) | 6%[11.4 µM] | -23% | -3% | -2% | 9% | 36%
COc1ccc(NC(=O)COC(C)=O)cc1Cl | -13% | -6% | 27µM* | -6% | -17% | 4%
CSc1ccccc1C(=O)Nc1ncn[nH]1 | 79µM* | ? | -22% | -15% | -23% | 44%
OC(CCN1CCOCC1)c1ccccc1 (centres undefined) | -15% | -4% | -7% | -6% | 2% | 63%
O=C(CN1CCN(c2ccc(O)cc2)CC1)Nc1cc(S(=O)(=O)N2CCCCC2)ccc1Cl | ? | . | 1% | -6% | -4% | 50µM*
CCOc1ccccc1NC(=O)Cn1c(=O)n(CCC(=O)NCc2ccc3c(c2)OCO3)c(=O)c2ccccc21 | -18% | ? | . | 2% | . | 75%
Cc1nc2scc(C)n2c(=O)c1S(=O)(=O)NCCc1ccccc1 | -13% | -3% | 12µM* | ? | . | 5%
O=C(NCc1ccc(F)cc1)C1CCC(CNS(=O)(=O)c2ccccc2)CC1 (centres undefined) | -22% | 0% | 27µM* | ? | . | 30%
CC1=C(c2ccc(NN=C(C#N)C#N)cc2)NNC(=O)C1 | . | . | . | 20µM* | . | .
Cc1cc(C)c2c(=O)n(CC(=O)Nc3cccc(Cl)c3C)sc2n1 | 2µM* | ? | 2.7µM* | 18µM* | . | 7.9µM*
COc1ccc(-n2cnc3cc(NCc4cccs4)ccc32)cc1 | -15%[11.4 µM] | 18µM* | 27µM* | -10% | ? | 40µM*

Compound activity deposited in PubChem by National Center for Advancing Translational Sciences (NCATS).
